Each structure is given as a SMILES string. Values joined by “and” are separate entries in the source; they are usually repeats but may differ in a detail not shown here. Identical values can stand only once.

As a reminder, the inhibition is the drop in the measured response relative to a control, in per cent.

Holding throughout (type): functional
Test [1] concerns the target Solute carrier family 2, facilitated glucose transporter member 1 (Homo sapiens) (UniProt P11166). Description: ST_JUDE_LEISH: Cytotoxicity at 2uM final concentration against transgenic Leishmania Mexicana promastigotes LmGLUT1 that are glucose transport deficient and complemented with the human glucose transporter GLUT1. Activity is measured by DNA content using SYBR green in vitro.

The target of test [2] is Hexose transporter 1 (Plasmodium falciparum) (UniProt O97467). Description: ST_JUDE_LEISH: Cytotoxicity at 2uM final concentration against transgenic Leishmania Mexicana promastigotes LmPfHT that are glucose transport deficient and complemented with the Plasmodium falciparum hexose transporter. Activity is measured by DNA content using SYBR green in vitro.
Test [3] deals with Glucose transporter (Leishmania mexicana) (UniProt O61059). Description: ST_JUDE_LEISH: Cytotoxicity at 2uM final concentration against transgenic Leishmania Mexicana promastigotes LmGT2 that are glucose transport deficient and complemented with the L. Mexicana glucose transporter 2. Activity is measured by DNA content using SYBR green in vitro.

Chain of Solute carrier family 2, facilitated glucose transporter member 1 (Homo sapiens) (P11166 whole entry): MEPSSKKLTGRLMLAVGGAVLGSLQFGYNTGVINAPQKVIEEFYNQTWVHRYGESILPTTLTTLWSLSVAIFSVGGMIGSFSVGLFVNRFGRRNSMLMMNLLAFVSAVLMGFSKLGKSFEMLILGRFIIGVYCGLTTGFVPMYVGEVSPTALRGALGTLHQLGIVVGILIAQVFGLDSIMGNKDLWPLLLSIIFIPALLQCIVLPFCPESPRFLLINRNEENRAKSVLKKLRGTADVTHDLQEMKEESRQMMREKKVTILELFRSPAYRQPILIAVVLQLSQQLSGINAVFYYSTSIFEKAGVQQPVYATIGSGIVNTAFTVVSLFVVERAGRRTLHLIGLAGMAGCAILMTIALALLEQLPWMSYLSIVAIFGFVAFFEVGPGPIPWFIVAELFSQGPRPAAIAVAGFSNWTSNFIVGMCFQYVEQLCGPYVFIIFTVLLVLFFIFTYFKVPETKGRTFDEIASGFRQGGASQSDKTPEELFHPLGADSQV

Take `COc1ccc(CNC2CCN(C)CC2)cc1-c1cccc(S(=O)(=O)NCc2ccccc2)c1`: the results for the inhibition in test [1], in test [2] and in test [3] were 1.72%, 1.62% and 0.24%, respectively.
Taken in the same sequence, the figures for `O=C(NCc1ccc(C(=O)N2CCC(N3CCCCC3)CC2)cc1)c1cc(-c2cccc(C(F)(F)F)c2)ccc1O` were 7.73%, 6.4% and 7.14%.
As for `O=C(Nc1cccc(CN2CCCN(Cc3cccc(O)c3)CC2)c1)c1ccc(-c2ccccc2)cc1`, the inhibition in test [1] was -3.92%; in test [2] it was -2.77%; in test [3] it was -0.17%.
As for `COc1cccc(CCNCc2ccc(-c3cccc(CNC4CCCC4)c3)cc2)c1`, the values for the inhibition in test [1], in test [2] and in test [3] were 7.38%, 5.19% and 3.02%, respectively.
In the case of `COc1ccc2nccc([C@@H](O)CN3CCC(NC(=O)c4cc5c(F)cc(F)cc5[nH]4)CC3)c2n1`, the inhibition in test [1] turned out to be 87%; in test [2] it was 84.1%; in test [3], 85.4%.
On the same counts, the results for `Oc1ccc2ccccc2c1C=NNc1nc(=Nc2ccccc2)[nH]c(=Nc2ccccc2)[nH]1` are 3.37%, 3.44% and 2.92%.
On the same counts, the results for `Cc1cccc2nc(-c3cccc(-c4cccc(CNCCc5cccn5C)c4)c3)[nH]c12` are 0.04%, 2.29% and -0.27%.
Taken in the same sequence, the figures for `CCCCCN1CCC(NS(=O)(=O)c2cccc(C(=O)Nc3ccc(C(F)(F)F)cc3)c2)C1` (stereo not drawn) were 1.64%, 1.94% and 1.9%.
As for `c1ccc(OCCCCN2CCCCC2)cc1`, the inhibition is 0.95% in test [1], 0.56% in test [2] and -4.15% in test [3].
In the case of `CCCc1cc(Cc2cnc(N)nc2N)cc(CC)c1OC`, the inhibition in test [1] was 6.06%; in test [2] it was 4.59%; in test [3], 2.29%.
On the same counts, the results for `C=CCc1ccccc1OCC(O)CN(C1CCCCC1)C1CCCCC1` (stereo not drawn) are -1.79%, -2.31% and 5.77%.
On the same counts, the results for `CS(=O)(=O)N1CC2(CCN(CCC(NC(=S)Nc3ccccc3)c3ccc(Cl)c(Cl)c3)CC2)c2ccccc21` (stereo not drawn) are 3.72%, 1.67% and -0.39%.
With `O=[N+]([O-])c1cc(/C=N/Nc2nc3ccccc3[nH]2)ccc1O`, the figures for the inhibition in test [1], in test [2] and in test [3] were 8.03%, 8.49% and 4.27%, respectively.
Consider `COc1ccc(CN2CCC(N3CC(c4ccccc4)(c4ccccc4)OCC3=O)C2)c(O)c1` (stereo not drawn), for which the values for the inhibition in test [1], in test [2] and in test [3] were -1.54%, -0.28% and -1.56%, respectively.
Regarding `Nc1ccc2nc(C=Cc3ccccc3)[nH]c2c1`, the results for the inhibition in test [1], in test [2] and in test [3] were 1.45%, 0.85% and 3.06%, respectively.
As to `Cn1nccc1C(=O)NCCNCc1ccc(-c2ccc(-c3nc4cc(F)ccc4[nH]3)cc2)cc1`, the inhibition in test [1] is 1.91%; in test [2], 4.48%; in test [3] it was 5.68%.
Taken in the same sequence, the figures for `CC(=O)N1CCC(C(=O)Nc2ccc(-c3cccc(-c4nc5cc(C(F)(F)F)ccc5[nH]4)c3)cc2)CC1` were 0.57%, 3.33% and 1.24%.
`O=C(Nc1cccc(CN2CCCN(CC3CCCCC3)CC2)c1)c1cc2ccccc2s1`: the figures for the inhibition in test [1], in test [2] and in test [3] were 1.81%, 0.88% and -8.67%, respectively.
As for `CCCN(CCC)C(=O)c1cc(C(=O)N[C@@H](Cc2ccccc2)[C@H](O)CNC2CC2)cc(N2CCCCS2(=O)=O)c1`, the inhibition was found to be 2.88% in test [1], 2.88% in test [2] and 1.62% in test [3].
In the case of `c1ccc2c(CNc3ccnc(NCc4cccc5ccccc45)n3)cccc2c1`, the inhibition was found to be 9.83% in test [1], 5.69% in test [2] and 7% in test [3].
On the same counts, the results for `CCN(CC)CCN(Cc1ccc(-c2ccc(C(F)(F)F)cc2)cc1)C(=O)Cn1c(/C=C/c2ccco2)nc(=O)c2ccccc21` are -0.7%, -0.97% and -1.26%.
On the same counts, the results for `FC(F)(F)c1ccc2[nH]ccc(=NN=Cc3ccccc3Cl)c2c1` are 2.85%, 1.66% and 1.62%.
On the same counts, the results for `COc1cc2ccccc2c(CNCCCCCCNCc2c(OC)c(OC)cc3ccccc23)c1OC` are 4.39%, 3.44% and 1.23%.
Consider `CCC(C)NC(=O)Nc1ccc(-c2cccc(-c3nc4ccccc4[nH]3)c2)cc1` (stereo not drawn), for which the inhibition in test [1] was -0.78%; in test [2], 4.24%; in test [3] it was 5.49%.
On the same counts, the results for `CN(C)c1ccc(-c2csc(C(=O)NC3CCCCN(CCC(C)(C)C)C3)c2)cc1` (stereo not drawn) are 2.51%, 2.15% and 0.68%.
Consider `CC(C)NC(=O)c1cccc(-c2cccc(OCCN3CCSCC3c3ccccc3)c2)c1` (stereo not drawn), for which the inhibition in test [1] was 10.4%; in test [2], 9.35%; in test [3], 8.53%.
Taken in the same sequence, the figures for `N#Cc1ccc2[nH]cc(C(=O)CCCCCN(Cc3ccccc3)Cc3ccccc3)c2c1` were 0.31%, -2.35% and -0.24%.
On the same counts, the results for `CCCCc1ccc(-c2ccc3[nH]c(C)c(Br)c(=O)c3c2)cc1` are 3.02%, 3.88% and 2.44%.
Taken in the same sequence, the figures for `N#Cc1ccc(C=CC(=O)NC2CCC(CCN3CCc4ccc(-c5cnccn5)cc4CC3)CC2)cc1` (stereo not drawn) were 4.1%, 2.97% and 0.59%.
As to `Cc1cc(=O)c(-c2ccc(Oc3cccc(C(F)(F)F)c3)cc2)c(C)[nH]1`, the inhibition in test [1] was 0.14% and -4.84%; in test [2], 2% and 2.11%; in test [3], 1.32% and -2.73%.
For the compound `Cc1cc(N)c2cc(NC(=O)/C=C/c3ccccc3Cl)ccc2n1`, the inhibition in test [1] was -4.75%; in test [2] it was 0.57%; in test [3], -0.21%.
Take `Nc1nnc(-c2ccc(Cl)c(Br)c2)c(N)n1`: the inhibition was -0.74% in test [1], 1.8% in test [2] and 4.94% in test [3].
Taken in the same sequence, the figures for `CC(C)(CN)c1nc(-c2ccc(Br)c(O)c2)c(-c2ccncc2)[nH]1` were 1.39%, 1.51% and 2.58%.
Taken in the same sequence, the figures for `CC(C)(C)C(=O)Nc1ccc(C(=O)Nc2cccc(-c3nc4ccccc4[nH]3)c2)cc1` were 1.87%, 0.85% and -0.79%.
Taken in the same sequence, the figures for `Cc1ccc(C)c(Cn2c(N3CCC(C(=O)NCc4cccs4)CC3)nc3ccccc32)c1` were 3.18%, 4.2% and -0.43%.
Turning to `CS(=O)(=O)Nc1ccc(OCCCCCCOc2ccc(NS(C)(=O)=O)cc2)cc1`, the inhibition was 1.48% in test [1], 3.08% in test [2] and 2.14% in test [3].

The record behind these values is ChEMBL document CHEMBL3433997, “St. Jude Leishmania screening dataset” (2016).
